Source: PubChem BioAssay AID1159580 (chemical genetic matrix, 2015)
The whole screen tested about 5,500 compounds, of which about 2,000 (36%) were called active. Inconclusive results (about 18%) are left out. Rule as the data show it: active = normalized growth mostly below about 0.91 (no sharp cut-off); inconclusive = no clear call, values can overlap the other calls; inactive = mostly above about 0.92. Some of the results follow.

Assay: chemical genetic growth profiling, strain panel (AID 1159580);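 also: tested at 20 µM; growth read once vehicle control cultures reached saturation at 30 °C; 1 = growth at the plate median or of vehicle wells; lower values mean less growth of the strain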
Settings: S. cerevisiae deletion strains, growth OD

Measured: normalized growth

COc1cc(O)c2c(=O)c(O)c(-c3ccc(O)c(O)c3)oc2c1
active: locus YAL021C, strain ccr4, stronger effect = lower value 0.466 | locus YAL026C, strain drs2, stronger effect = lower value 0.678 | locus YAL030W, strain snc1, stronger effect = lower value 0.886 | locus YBL061C, strain skt5, stronger effect = lower value 0.794 | locus YBR009C, strain hhf1, stronger effect = lower value 0.773 | locus YBR023C, strain chs3, stronger effect = lower value 0.693 | locus YBR231C, strain swc5, stronger effect = lower value 0.72 | locus YBR279W, strain paf1, stronger effect = lower value 0.829 | locus YCL011C, strain gbp2, stronger effect = lower value 0.803 | locus YCL016C, strain dcc1, stronger effect = lower value 0.865 | locus YCL069W, strain vba3, stronger effect = lower value 0.846 | locus YCR088W, strain abp1, stronger effect = lower value 0.912 | locus YDR069C, strain doa4, stronger effect = lower value 0.467 | locus YDR137W, strain rgp1, stronger effect = lower value 0.659 | locus YDR297W, strain sur2, stronger effect = lower value 0.787 | locus YDR334W, strain swr1, stronger effect = lower value 0.755 | locus YDR335W, strain msn5, stronger effect = lower value 0.761 | locus YEL003W, strain gim4, stronger effect = lower value 0.795 | locus YEL037C, strain rad23, stronger effect = lower value 0.823 | locus YEL061C, strain CIN8 (second series), stronger effect = lower value 0.907 | locus YER015W, strain faa2, stronger effect = lower value 0.66 | locus YER016W, strain bim1, stronger effect = lower value 0.895 | locus YER111C, strain swi4, stronger effect = lower value 0.793 | locus YER155C, strain BEM2 (second series), stronger effect = lower value 0.789 | locus YFR010W, strain ubp6, stronger effect = lower value 0.736 | locus YGL173C, strain kem1, stronger effect = lower value 0.657 | locus YGL253W, strain hxk2, stronger effect = lower value 0.693 | locus YHR013C, strain ard1, stronger effect = lower value 0.808 | locus YHR027C, strain rpn1, stronger effect = lower value 0.549 | locus YHR129C, strain ARP1, stronger effect = lower value 0.875 | locus YHR142W, strain chs7, stronger effect = lower value 0.622 | locus YJL092W, strain hpr5, stronger effect = lower value 0.885 | locus YJL095W, strain BCK1 (second series), stronger effect = lower value 0.746 | locus YJL129C, strain trk1, stronger effect = lower value 0.867 | locus YJL164C, strain tpk1, stronger effect = lower value 0.723 | locus YJL166W, strain qcr8, stronger effect = lower value 0.819 | locus YJL187C, strain SWE1 (second series), stronger effect = lower value 0.776
inactive: locus YAL013W, strain DEP1, stronger effect = lower value 0.998 | locus YBR021W, strain FUR4, stronger effect = lower value 1.01 | locus YBR171W, strain sec66, stronger effect = lower value 0.932 | locus YBR229C, strain ROT2, stronger effect = lower value 0.987 | locus YCL029C, strain bik1, stronger effect = lower value 1.01 | locus YDL005C, strain med2, stronger effect = lower value 1 | locus YDL035C, strain GPR1, stronger effect = lower value 0.931 | locus YDL040C, strain nat1, stronger effect = lower value 0.988 | locus YDL074C, strain BRE1, stronger effect = lower value 0.822 | locus YDL101C, strain DUN1, stronger effect = lower value 0.911 | locus YDL185W, strain tfp1, stronger effect = lower value 0.995 | locus YDL192W, strain arf1, stronger effect = lower value 0.986 | locus YDR001C, strain nth1, stronger effect = lower value 0.954 | locus YDR101C, strain arx1, stronger effect = lower value 0.992 | locus YDR159W, strain sac3, stronger effect = lower value 0.891 | locus YDR162C, strain NBP2, stronger effect = lower value 0.948 | locus YDR195W, strain ref2 1.02 | locus YDR318W, strain mcm21, stronger effect = lower value 0.986 | locus YDR388W, stronger effect = lower value 1.01 | locus YDR392W, strain spt3, stronger effect = lower value 0.838 | locus YDR502C, strain sam2, stronger effect = lower value 0.981 | locus YEL061C, strain CIN8, stronger effect = lower value 0.966 | locus YER110C, stronger effect = lower value 1.03 | locus YER155C, strain BEM2, stronger effect = lower value 1.01 | locus YER167W, strain BCK2, stronger effect = lower value 1.02 | locus YGL078C, strain dbp3, stronger effect = lower value 1.01 | locus YGL086W, strain mad1, stronger effect = lower value 0.933 | locus YGL167C, strain pmr1, stronger effect = lower value 0.949 | locus YGL227W, strain vid30, stronger effect = lower value 1.01 | locus YGL240W, strain doc1, stronger effect = lower value 0.961 | locus YGL248W, strain PDE1, stronger effect = lower value 0.915 | locus YGR135W, strain pre9, stronger effect = lower value 0.984 | locus YGR252W, strain gcn5, stronger effect = lower value 1.03 | locus YHR030C, strain SLT2, stronger effect = lower value 0.971 | locus YHR079C, strain IRE1 (second series), stronger effect = lower value 1.02 | locus YHR094C, strain hxt1, stronger effect = lower value 1.02 | locus YHR200W, strain rpn10, stronger effect = lower value 0.997 | locus YIL066C, strain RNR3, stronger effect = lower value 0.974 | locus YIL073C, strain SPO22, stronger effect = lower value 0.925 | locus YIL125W, strain kgd1, stronger effect = lower value 0.981 | locus YIR030C, strain dcg1, stronger effect = lower value 1.01 | locus YJL095W, strain BCK1, stronger effect = lower value 0.822 | locus YJL115W, strain asf1, stronger effect = lower value 0.968 | locus YJL134W, strain LCB3, stronger effect = lower value 0.986 | locus YJL154C, strain vps35, stronger effect = lower value 0.957 | locus YJL168C, strain set2, stronger effect = lower value 1.03 | locus YJR043C, strain POL32, stronger effect = lower value 0.896
